According to the supplement of paper PMC6555819:

Experiments:
Assay in all cases: PBM binding z-score (relative to random genomic background probes); higher = stronger binding; sequences stand for … in GC…GCGATTGACAGCGTAGAATGAAGG
[1] = system: PPARg:RXRa DBDmut IVT, anti-RXR (DBD mutation: RXRa K156A/R161A, NR concentration 270 nM, RXRa partner concentration 90 nM)
Method in brief: (§1)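 Regression normalization was applied to scanned fluorescence from custom Agilent 4×180K protein-binding microarrays. Before scanning, arrays were incubated 1 h with ligand-free nuclear receptor dimers, and binding was detected with antibodies against each partner (one per run). Binding z-scores use the random background probes as reference.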

[2] = system: PPARg:RXRa IVT, anti-PPARg (NR concentration 270 nM, RXRa partner concentration 90 nM)
Method in brief: as §1

[3] = system: PPARg DBDmut:RXRa IVT, anti-PPARg (DBD mutation: PPARg1 K132A/R137A, NR concentration 270 nM, RXRa partner concentration 90 nM)
Method in brief: as §1

[4] = system: PPARg DBDmut IVT, anti-PPARg (DBD mutation: PPARg1 K132A/R137A, NR concentration 270 nM)
Method in brief: as §1

[5] = system: PPARg homodimer (NR concentration 180 nM)
Method in brief: as §1

[6] = system: PXR:RXRa (NR concentration 270 nM, RXRa partner concentration 90 nM)
Method in brief: as §1

[7] = system: PXR homodimer (NR concentration 270 nM)
Method in brief: as §1

[8] = system: RARa:RXR (NR concentration 270 nM, RXRa partner concentration 90 nM)
Method in brief: as §1

[9] = system: RARa homodimer (NR concentration 270 nM)
Method in brief: as §1

[10] = system: RARb:RXRa (NR concentration 270 nM, RXRa partner concentration 90 nM)
Method in brief: as §1

| Sequence | PBM binding z-score [1] | PBM binding z-score [2] | PBM binding z-score [3] | PBM binding z-score [4] | PBM binding z-score [5] | PBM binding z-score [6] | PBM binding z-score [7] | PBM binding z-score [8] | PBM binding z-score [9] | PBM binding z-score [10] |
| --- | --- | --- | --- | --- | --- | --- | --- | --- | --- | --- |
| AGTCAAAGTTCACTTGGTAACGTAAGATTCAGCT | 0.263 | 2.42 | 1.28 | 0.299 | 1.76 | 4.17 | 2.53 | 2.62 | 0.876 | 4.58 |
| CCTACTCGGCCATTCAGAGGTCATTGATCATATG | 2.23 | 1.88 | 0.471 | 0.672 | 2.68 | 4.91 | 3.38 | 4.55 | 1.67 | 3.27 |
| CCTACTGGGCCAAAATGGTCATTGATGCCGATAA | 2.55 | 2.95 | -0.67 | -0.0275 | 0.212 | -0.439 | -0.289 | 0.45 | 0.0345 | 0.172 |
| ATCGAAAGGTCGTGAGCTGAGTATACAGAAAGGC | -0.173 | 1.49 | 0.42 | 0.76 | 1.16 | 2.75 | 0.0585 | 3.56 | -0.0844 | 3.76 |
| TCTGGTTGGTCAAAGGTCACACACTCGAAATGCG | 3.03 | 5.67 | 2.56 | 3.21 | 7.5 | 6.15 | 2.71 | 7.76 | 4.92 | 4.96 |
| CCGAGTAGGTTGTGGGGCATTCAGGCAACGGTGA | 1.04 | 1.29 | -1.06 | -0.659 | 0.736 | -0.334 | 0.115 | -0.303 | 0.109 | 0.0437 |
| TCTGCTAGGTCAACGATGGTCAGCTAATCTGCTA | 4.23 | 4.22 | 0.762 | 0.898 | 1.44 | 1.67 | -0.856 | 2.46 | -0.93 | 4.01 |
| TAGCCTAGGTCATGCAGGGGCCAGTATAGAAAGC | 1.42 | 2.59 | -0.359 | -0.442 | 1.36 | 2.18 | -0.721 | 3.39 | -0.25 | 3.85 |
| TCTTGTAGATCAACAGGAGGTTAAGGAAGATCGA | 1.4 | 0.448 | 1.51 | 0.495 | 0.156 | 0.485 | -0.267 | 0.702 | 0.0704 | 0.516 |
| ATATGTAGGTTATCGGGTCCTTCAGTTTGCGCAT | 6.92 | 6.98 | 2.02 | 2.6 | 1.69 | 0.963 | 0.468 | 0.74 | 0.677 | 0.829 |
| ATCTCTAGGCAACAAGTTCAGTGAAAGAGAGGAC | 0.952 | 0.456 | 0.856 | 0.154 | 0.297 | 0.875 | 1.52 | 0.335 | 0.376 | 1.32 |
| ATATGTAGGTTATCGTGTCATTCAGTTTGCGCAT | 7.74 | 7.44 | 2.49 | 2.15 | 1.76 | 1.17 | 0.812 | 1.16 | 0.933 | 1.32 |
| ACTAGTTGGTCAGTTGAGGTCACACACAATTCGG | 1.58 | 2.98 | 1.37 | 0.982 | 3.72 | 5.67 | 2.39 | 4.98 | 1.56 | 3.54 |
| GATACAGGGTCAAGGCCAGAGGACGCGTATTGAT | 2.29 | 3.97 | 0.837 | 0.968 | 2.75 | 3.68 | 0.296 | 4.56 | 1.16 | 4.44 |
| TCTCGGAGGACACGAAAGGTAAGAGCTCGACATC | 1.28 | -0.239 | -1.14 | -1.23 | -0.641 | -0.211 | -0.673 | -0.135 | -0.792 | 1.59 |
| TAGCCTAGGTCATTCGGGGGCCAGTATAGAAAGC | 2.62 | 4.33 | 2.22 | 5 | 1.93 | 3.84 | 0.257 | 3.92 | 0.944 | 3.99 |
| AATACCGGGTCATCGTAGGCCAGAGTACGCACAG | 2.9 | 4.61 | 2.58 | 2.08 | 2.01 | 4.56 | 0.459 | 4.53 | 0.886 | 3.67 |
| TCTGCTAGGTCAGTTGGTGAGCTAACGAGCTGCC | 2.62 | 2.7 | 0.403 | 1.14 | -0.166 | -0.0879 | -1.19 | 0.102 | -1.25 | 3.16 |
| AGTCAAAGTTCATGTAGGTAACGTAAGATATGCT | 0.795 | 4 | 1.62 | 2.1 | 3.26 | 5.3 | 5.21 | 3.76 | 0.859 | 4.81 |
| GATACAGTGTCAGCTAGAGGCCAGAGTATGGAAA | -0.588 | 0.187 | 0.343 | -0.259 | -0.286 | -0.439 | -0.0774 | -0.0269 | -0.579 | 0.973 |
| GGAAGGAGGGCAAGTTGATAGCAGAGTTTGATGG | 3.75 | 3.16 | 0.411 | 0.837 | 2.03 | 1.44 | 2.2 | 0.685 | 1.5 | 2.54 |
| CAAACTAGGTAACCGGAAGGTCAAAGTCCGCATG | 6.68 | 6.36 | 1.05 | 1.34 | 3.53 | 3.95 | 1.57 | 4.88 | 1.78 | 3.35 |
| CGAACTAGGCCAGAACAGGACAGTGAAGGATGAT | 3.99 | 3.44 | 0.251 | 0.0234 | 0.0323 | -0.123 | -0.145 | 0.379 | 0.0972 | 0.171 |
| CCTCGGAGGACAACATGAGGTCAGAGCTGCCAGA | 0.44 | 0.437 | -0.816 | -1.02 | 1.69 | 2.8 | 0.437 | 2.67 | 0.194 | 3.04 |
